# Hits are enriched below; roughly 10% of the tested compounds scored in any of these assays.
# HP1b binding inh: inhibitors of HP1-beta chromodomain binding to methylated histone tails; 390,000 tested, 0.56% active; P83916; AlphaScreen HP1-beta / biotin-H3K9me3 peptide binding; AID 540317; Potency, µM (top dose mostly 114 µM), for inactives: top-dose activity change, negative = inhibition, most hits filed as inhibitors; further: nearly all actives have a fitted effect of over 70% in size
#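 AlphaScreen: HP1-beta (50 nM) preformed 30 min with biotin-H3(1-18)K9me3 peptide (50 nM) in PBS pH 7.4, 0.01% Tween-20. Compound added for 30 min at RT, then streptavidin donor/nickel chelate acceptor beads (10 ug/mL) for 30 min.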
# GLS inh: inhibitors of human glutaminase (GLS). GLS enzymatic activity, qHTS titration. Potency, µM (highest dose often 45.5 µM), for the others: at the highest dose activity change, negative = inhibition, usual class: inhibitors. 410,000 tested, 0.21% active; further: on the % scale 0 is the no-effect control and ±100 the full control effect
#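 hKGA; 45 mM KH2PO4 pH 8.2 + 0.02% Tween-20; cpd via pin tool; 1 mM Gln soln; GluOx/HRP/Amplex Red; RT 30 min; fluor. t0 & final.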
# G9a inh: blocks human histone lysine methyltransferase G9a; Q96KQ7; G9a H3K9 monomethylation, AlphaScreen, 2 h; Potency, µM (titrated, usually from 102 µM), inactives show at the top dose activity, negative = inhibition, most hits filed as inhibitors; 350,000 tested, 8.8% active; further: on the % scale 0 is the no-effect control and ±100 the full control effect; nearly all actives have a fitted effect of over 75% in size
#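 Signal arises when biotinylated H3K9 peptide, once monomethylated, bridges streptavidin donor and antibody-captured acceptor beads. Enzyme at 20 nM was preincubated 15 min with test compounds; peptide 500 nM and SAM 20 uM then reacted for 2 h.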
# JMJD2A Tudor inh: inhibitors of human JMJD2A Tudor domain; AID 504339; O75164; Potency, µM (series often up to 114 µM), for inactives: top-dose activity change, negative = inhibition, most hits filed as inhibitors; 390,000 tested, 4.4% active; AlphaScreen JMJD2A-Tudor / H3K4me3 peptide binding; further: on the % scale 0 is the no-effect control and ±100 the full control effect; nearly all actives have a fitted effect of over 50% in size
# BAZ2B block: inhibitors of human BAZ2B bromodomain; Q9UIF8; 360,000 tested, 4.4% active; AID 504333; AlphaScreen BAZ2B-H3K14Ac peptide displacement; Potency, µM (top dose mostly 114 µM), for the others: top-dose activity change, negative = inhibition, most hits filed as inhibitors; further: on the % scale 0 is the no-effect control and ±100 the full control effect; nearly all actives have a fitted effect of over 60% in size
#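 BAZ2B (50 nM) with biotin-H3(5-23)K14Ac peptide (50 nM) in PBS pH 7.4, 0.01% Tween-20, preformed 30 min, then compound 30 min at room temperature; top concentration 110uM. AlphaScreen streptavidin donor/nickel chelate acceptor beads (10 ug/mL final), 20 min dark, signal read.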
# An asterisk follows results filed as active; ? = inconclusive; . = no result shown; ! = not active in a repeat; [ ] = remark or other dose. The call rests on the fitted dose curve; in most records, active means well fitted curve in the direction sought with a large enough effect; inconclusive means small, poorly fitted or top-dose-only effect, or another doubt; inactive means no such curve, though single readings can be large; an effect the other way counts as inactive or inconclusive. Potency means the concentration at half of the fitted maximal effect.
SMILES,HP1b binding inh,GLS inh,G9a inh,JMJD2A Tudor inh,BAZ2B block
CCN(C(=O)COC(=O)c1cc(S(=O)(=O)N2CCOCC2)ccc1F)C1CCS(=O)(=O)C1 (centres undefined),15.4%,7.6%,31.1%[0.501 µM],-0.7%,33.4%
Cc1cn(C2OC(COC(=O)c3ccccc3)C(O)C2Cl)c(=O)[nH]c1=O (centres undefined),52.6%,-10.1%,50.1µM*,-4.9%,-12.7%
COc1cc(OC)c2c(-c3ccccc3)cc(=O)oc2c1C(CCN1CCOCC1)c1ccc(N(C)C)cc1 (centres undefined),17.8µM*,2.6%,14.1µM*,14.1µM*,.
CCc1nnc(NC(=O)CN2CCN(c3nc(-c4ccccc4)cs3)CC2)s1,-10.1%,2.1%,50.1µM*,?,?
CC(C)CCOP(=O)(c1ccc(N(C)C)cc1)C(Nc1ccccc1)c1ccc(N(C)C)cc1 (centres undefined),-19.4%,2.0%,14.1µM*,44.7µM*,?
S=c1[nH]nc(Cn2nnc3ccccc32)n1-c1ccc(Cl)cc1,48.8%,-1.0%,11.2µM*,-6.0%,-6.8%
COC(=O)c1cc2c(cc1Cl)N1CCCCCC1=NS2(=O)=O,22.1%,4.3%,6.9%,-14.0%,-1.3%
CCCN(CCC)CC(O)Cn1cc(/C=C/C(=O)c2ccc(Br)cc2)c2ccccc21 (centres undefined),8.2%,-2.8%,-1.1%[59 µM],?,-26.4%
COc1ccc(Nc2cc(C(=O)NCCCN3CCN(c4ccc(OC)cc4)CC3)c3ccccc3n2)cc1,?,33.0%,11.2µM*,22.4µM*,14.1µM*
CCOC(=O)c1cccc(NS(=O)(=O)c2ccc(-c3cnc(C4CC4)o3)cc2)c1,27.0%,1.0%,-1.7%[12.7 µM],-16.2%,-17.1%
CCN(C(=O)CSc1nc(-c2ccccc2)c(-c2ccccc2)[nH]1)C1CCS(=O)(=O)C1 (centres undefined),5.8%,-16.8%,?,-31.9%,-34.8%
COC(=O)c1c(NC(=O)Cc2cccs2)sc2c1CCCC2,-2.5%,15.3%,14.6%[59 µM],?,79.4µM*
CCCCCCCCc1nc(=S)[nH][nH]1,?,-18.1%,0.891µM*,?,13.4%
COc1cccc(C(=O)NC2CCN(CC(=O)NCc3ccccc3OC)CC2)c1,14.7%,4.0%,18.8%[59 µM],-18.0%,-4.2%
COc1ccc(C(CNC(=O)c2cccc(N(C)C)c2)N2CCCC2)cc1 (centres undefined),-26.8%,40.5%,?,44.7µM*,50.1µM*
COc1ccc(NC(=S)NC2CCCCC2)c(OC)c1,?,-8.2%,50.1µM*,-29.6%,?
COc1ccc(NC(=O)Nc2ccc3c(c2)C(=O)N([C@H](C)CO)C[C@H](C)[C@@H](CN(C)S(=O)(=O)c2ccc(F)cc2)O3)cc1,16.4%,5.8%,.,-33.1%,.
CCCN(CC(=O)Nc1ccc(Cl)cc1Cl)Cc1cc(=O)n2ccsc2n1,36.9%,?,6.9%,-17.2%,-6.0%
COc1ccc(-n2nc3c(N4CCCC(C(=O)NCc5ccccc5C)C4)nnc(C)c3c2C)cc1 (centres undefined),32.8%,?,?,-25.5%,50.1µM*
COc1ccc(CN2CCOCC2)cc1,26.9%,12.9%,12.0%,-13.0%,?
CCC(CC)=NNc1cccc([N+](=O)[O-])c1,1.1%,3.0%,?,-35.8%,?
CCC(=O)Nc1cccc(NC(=O)CSc2nnnn2C)c1,7.3%,1.1%,-7.0%,-9.0%,3.3%
N#Cc1nc(COc2ccc(F)cc2)oc1NCCCn1ccnc1,-9.8%,7.5%,-8.4%[12.7 µM],?,-35.0%
C=C(C)CNC(=O)C1CCC(=O)N(CCCc2ccccc2)C1 (centres undefined),30.1%,-3.3%,.,-7.9%,.
CC(C)C(=O)Nc1ncc(C(F)(F)F)cc1Cl,14.1%,-0.8%,24.7%[2.33 µM],-2.7%,10.3%
SMILES,HP1b binding inh,GLS inh,G9a inh,JMJD2A Tudor inh,BAZ2B block
O=C(c1nnsc1S(=O)c1ccc(Cl)cc1)N1CCOCC1 (centres undefined),?,0.0%,31.6µM*,7.08µM*,-1.5%
Cc1ccc(S(=O)(=O)N2CCOCC2)cc1NC(=O)COC(=O)Cc1ccc(Cl)cc1,13.1%,6.5%,.,-20.3%,.
NC(=O)NS(=O)(=O)Oc1ccccc1,13.0%,17.6%,.,89.1µM*,-8.8%
CCCCC[C@H](O)/C=C/[C@H]1C=CC(=O)[C@@H]1C/C=C\CCCC(=O)O,.,.,35.5µM*!,.,50.1µM*
O=C(Nc1nnc(SCC(=O)N2CCOCC2)s1)C1CC(=O)N(c2ccc(F)cc2)C1 (centres undefined),41.7%,-1.9%,19.3%[12.7 µM],-5.2%,-12.7%
COc1ccc(-c2cc3nc(C4CCN(C(=O)OC(C)(C)C)CC4)c(C(=O)O)cn3n2)cc1,20.1%,15.9%,79.4µM*,-10.6%,-32.2%
Cc1nnc(NC(=O)CC(NC(=O)C(F)(F)F)c2ccccc2)s1 (centres undefined),-1.1%,-0.1%,39.8µM*,-16.8%,-3.2%
O=C(c1ccco1)N1CCC2(CCN(Cc3nccs3)CC2)CC1,.,.,0.8%[12.7 µM],.,.
Cc1cc2ccccn2c1C(=O)c1cccc([N+](=O)[O-])c1,?,-3.4%,39.8µM*,-18.1%,?
Nc1ccn([C@@H]2O[C@H](CNCc3ccc(Oc4cc(-n5cccn5)ncn4)cc3)[C@@H](O)[C@H]2O)c(=O)n1,.,-1.0%,.,.,.
O=C(CCOc1cccc(Br)c1)NNC(=O)COc1ccc(F)cc1,46.7%,-2.1%,4.6%,-6.9%,-3.4%
Cc1ccccc1C(=O)/C(C#N)=N/Nc1c(C)n(C)n(-c2ccccc2)c1=O,19.3%,-1.3%,-6.5%[59 µM],50.1µM*,50.1µM*
Cc1ccnc(Nc2nc(-c3c(C)nc4sccn34)cs2)c1,-33.6%,.,?,?,44.7µM*
Cc1ccc(Nc2nc(-c3ccc(F)cc3)cs2)nc1,36.2%,1.3%,-2.2%[59 µM],1.7%,-24.3%
O=C(Nc1nnc(SCC(=O)N2CCCCC2)s1)c1cccs1,37.9%,-4.5%,8.91µM*,?,9.3%
O=C(O)c1cccc(NC(=S)NCc2ccccc2)c1,13.1%,-2.1%,-27.4%,-19.6%,-16.8%
CCOc1ccc(NC(=O)CN(C)S(=O)(=O)c2ccc3[nH]c4c(c3c2)CCCC4)cc1,-37.5%,1.3%,10µM*,?,?
O=[N+]([O-])c1cccnc1N1CCC(c2cc(-c3ccc(Cl)cc3)n[nH]2)CC1,?,3.1%,8.91µM*,25.1µM*,50.1µM*
CNC(=O)/C(C#N)=c1\s/c(=C/C(=O)OC)c(=O)n1-c1ccccc1,26.2%,-1.6%,13.2%[0.501 µM],-14.4%,-2.6%
CC1CCN(CC(=O)Nc2ccccc2-c2ccccc2)CC1,32.7%,-3.1%,-0.3%[59 µM],-2.6%,18.8%
Cc1c(NS(=O)(=O)c2cc(C(=O)NCc3cccnc3)cc(Cl)c2Cl)c(=O)n(-c2ccccc2)n1C,21.4%,1.8%,6.9%[0.501 µM],-11.5%,6.4%
O=C(CSc1nnc(Cc2cccs2)n1Cc1ccco1)Nc1cc(Cl)cc(Cl)c1,?,-6.7%,-43.9%[59 µM],-17.3%,-10.4%
COc1cc(NC(=O)c2ccc3c(Cl)c4c(nc3c2)CCC4)cc(OC)c1OC,17.8%,-15.1%,28.2µM*,-20.9%,-3.0%
CCOc1ccc(S(=O)(=O)Nc2ccc3c(c2)CCCN3C(=O)c2cccs2)cc1,24.8%,8.8%,-5.1%[59 µM],-12.6%,-28.1%
COc1ccccc1/C=C/CN1CCSCC1,?,0.5%,31.6µM*,6.31µM*,56.2µM*
COc1ccc(/C=C2\SC(=S)N(CCC(=O)Nc3ccc(O)cc3)C2=O)cc1,19.1%,-5.3%,-1.9%,-7.5%,-32.3%
